Shn3 3UTR inh: reduces Shn3 3'UTR luciferase signal in osteoblasts; 360,000 tested, 0.52% active; inhibition, % at 12.5 µM; Clone20 osteoblast Shn3 3'UTR firefly luciferase, 24 h; AID 588674;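 active = mean inhibition of at least 75% with every replicate also reaching 75%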;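 also: 0% = median of neutral control wells and 100% = pilot-screen positive control compound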
Gli-Sufu antag: Gli-Sufu pathway antagonism | Sufu-KO-LIGHT fibroblasts, Gli luciferase reporter luminescence | inhibition, % at 5 µM | 340,000 tested, 0.74% active | AID 588413;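 active = inhibition above about 55%, limit read from the data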;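 also: 0% = DMSO-treated cells and 100% = wells with medium but no cells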
697 NFkB inh: inhibitors of the PMA/ionomycin-induced NF-kB reporter in 697 B cells | 697 B-cell NF-kB luciferase reporter, 16 h | inhibition, % at 4 µM | 330,000 tested, 0.33% active; in the data active = inhibition above about 35%
Jurkat NFkB inh: inhibitors of the PMA/ionomycin-induced NF-kB reporter in Jurkat cells. PMA/ionomycin-induced NF-kB luciferase reporter, luminescence. AID 435003. 330,000 tested, 0.53% active. inhibition, % at 4 µM; in the data active = inhibition above about 50%
Mdm2 MdmX PPI: human Mdm2/MdmX binding inhibition; SaOS-2 split-luciferase Mdm2/MdmX complementation, luminescence; inhibition, % at 8 µM; 330,000 tested, 3% active; AID 485346;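 active = inhibition of at least 50% at 8 µM in the primary screen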
Mdm2 MdmX conf: confirmation of human Mdm2/MdmX interaction inhibitors; shares compounds with Mdm2 MdmX PPI; Mdm2-MdmX binding, luminescent assay; inhibition, % at 8 µM; 10,000 tested, 55% active; in the data active = inhibition above about 40%
FLuc counter: full-length luciferase inhibition in Mdm2/MdmX counter-screen; 6,200 tested, 77% active; SaOS-2 full-length luciferase counterscreen, luminescence; inhibition, % at 8 µM; shares compounds with Mdm2 MdmX PPI;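 active = mean inhibition at 8 µM reaching about 37%, which flags the compound as non-specific, limit read from the data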;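 also: p53-null SaOS-2 cells with luciferase driven by a doxycycline-inducible promoter; compound on cells about two nights before reading with doxycycline added after day one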
The depositor's hits bear a star; . = no result given. A selection: hits, their analogues and other compounds. The true share with any hit is near 3.8%.

SMILES | Shn3 3UTR inh | Gli-Sufu antag | 697 NFkB inh | Jurkat NFkB inh | Mdm2 MdmX PPI | Mdm2 MdmX conf | others
Cc1ccc(-c2nn(CC(=O)NCc3cc(-c4nn(C)c(=O)c5ccccc45)ccc3C)c(=O)c3ccccc23)cc1 | 81.5 | 9.7 | -13.1 | 3.8 | 96.9* | 20.4
COc1cc(/C=C2\SC(N)=NC2=O)cc(OC)c1 | -5.0 | -4.1 | -8.7 | -2.7 | 50.8* | 24.9
COc1ccc(CCCNC(=O)C2Cc3c(-c4ccc(NC(C)=O)cc4)ccnc3O2)cc1 (centres undefined) | -6.0 | . | . | . | . | .
C#CCOc1ccc(/C=C2\SC(=S)N(Cc3cccnc3)C2=O)cc1 | 15.8 | 19.9 | -19.1 | 8.5 | 60.3* | 70.5* | FLuc counter=55.4*
CN(c1ccccc1)S(=O)(=O)c1cccc(NC(=O)C2=NN(c3ccccc3)C(=O)CC2)c1 | 54.0 | 10.5 | -30.2 | -16.4 | 16.1 | .
COc1ccc(-c2nnc(NC(=O)c3ccc(S(=O)(=O)N4CCCc5ccccc54)cc3)o2)cc1 | 40.2 | 11.1 | -57.7 | 16.9 | 61.8* | 59.0* | FLuc counter=46.4*
CCN(CC)Cc1c(O)ccc2c([N+](=O)[O-])c(C)n(-c3ccc(OC)cc3)c12 | 6.7 | -3.0 | -35.9 | 27.5 | 70.6* | 82.3* | FLuc counter=50.9*
c1cncc(Nc2nc(-c3cccnc3)cs2)c1 | -29.9 | -7.9 | 30.3 | -14.4 | 23.2 | .
O=C(Cc1ccccc1)Nc1ccc(NC(=O)c2ccco2)cc1Cl | 10.5 | -17.7 | 8.6 | -7.3 | 30.1 | .
CCc1nn(CC(=O)NCCCN(C)Cc2ccccc2)c(=O)c2cc3sc(C)cc3n12 | -5.4 | 20.0 | -22.2 | -7.4 | 41.6 | .
Cc1cc2c(cc1C)N(C(=O)CSc1nncn1C)C(C)(C)c1ssc(=S)c1-2 | 15.1 | 2.0 | -2.7 | 29.9 | 17.6 | .
Cc1cc2occ(CC(=O)N(C)CC(=O)Nc3ccccc3Cl)c2cc1C | 3.0 | -2.7 | 14.0 | 7.8 | -7.3 | .
COc1ccc2sc(N(CCCN(C)C)C(=O)c3ccc(S(=O)(=O)N4CCc5ccccc5C4)cc3)nc2c1 | -17.9 | 6.0 | -4.2 | -34.5 | 100.2* | 99.1* | FLuc counter=54.7*
CN(C)CCC(C(=O)c1ccccc1)c1cccnc1 (centres undefined) | -3.9 | 11.7 | . | . | . | .
COc1ccc(NC(=O)c2sc3ncnc(N4CCN(c5ccccn5)CC4)c3c2C)cc1Cl | 88.3* | 46.6 | -36.5 | 14.1 | 57.3* | -4.8
CC(=O)C(=Cc1ccc(C(=O)O)cc1)C(C)=O | 27.1 | 8.0 | 6.8 | -15.6 | 0.6 | .
N/C(=N\OC(=O)C(c1ccccc1)c1ccccc1)c1ccccn1 | -14.1 | 6.1 | -8.4 | 0.1 | 77.3* | 28.4
COc1cc(OC)c2c(-c3ccccc3)cc(=O)oc2c1C(CCN1CCCCC1)c1ccc(N(C)C)cc1 (centres undefined) | -11.4 | 19.9 | 1.6 | 25.4 | 78.5* | 15.7
C/C(=N\NC(=O)c1cccc(N/N=C(\C)c2ccc([N+](=O)[O-])cc2)c1)c1ccc([N+](=O)[O-])cc1 | 7.5 | -7.0 | 4.2 | 5.0 | 68.8* | 27.2
CC1CCc2nc3sc4c(c3c(N)c2C1)CCCC4 (centres undefined) | -52.5 | -43.6 | -97.7 | -77.9 | -79.1 | .
CN(C)S(=O)(=O)c1cccc(NC(=O)CSc2nc3c(cc2C#N)C(=O)CC(C)(C)C3)c1 | 34.2 | 7.7 | -3.3 | 41.9 | 57.2* | 51.2* | FLuc counter=51.5*
S=C(Nc1cccc(Cl)c1)N(CCCN1CCCC1)Cc1cccn1Cc1ccc(Cl)cc1 | 52.3 | 8.6 | 18.8 | -2.3 | 61.9* | 33.1
COc1ccc2c(c1)CC/C(=C\Nc1ccc3c(c1)OCO3)C2=O | -6.7 | -64.2 | -30.1 | -63.2 | -90.1 | .
Clc1ccc(-n2nnnc2-c2cnc3ccc(Cl)cc3c2-c2ccccc2)cc1 | 11.3 | 2.0 | -6.3 | 26.4 | 61.4* | 38.5
COc1ccc(-c2[nH]ncc2CN(CCO)Cc2cccs2)c(F)c1 | 2.5 | 7.5 | 4.2 | 0.5 | 9.3 | .
COc1ccc(C[C@H]2CN3C(=NC[C@@H]3Cc3ccccc3)N2CCNC(=O)c2ccc(C)c(Br)c2)cc1 | -6.6 | 29.9 | 15.0 | 10.1 | 100.3* | 41.8* | FLuc counter=56.7*
C/C=C(\C)C(=O)NCCN1C2=NC[C@H](Cc3ccccc3)N2C[C@@H]1Cc1ccc(OC)cc1 | -2.8 | 10.2 | 7.7 | -1.5 | -17.8 | .
CCc1ccc2[nH]c(=O)c(CN(CCCN3CCOCC3)C(=O)Nc3cccc(Cl)c3)cc2c1 | -0.1 | 3.6 | 15.6 | 11.9 | 50.1* | 34.3
FC(F)C(F)(F)Oc1cccc(Nc2nccn3c(-c4cccc5ccccc45)cnc23)c1 | -9.9 | . | . | . | . | .
